High-throughput results as filed in PubChem BioAssay.
Only some compounds are listed: those with a hit (about 19% of all), similar ones and a draw of the others.
TDP1 cell noCPT: qHTS for Inhibitors of human tyrosyl-DNA phosphodiesterase 1 (TDP1): qHTS in cells in absence of CPT. AID 686978, 2013. DT40 Tdp1-/- hTDP1 cells, no CPT, ATP luminescence, 48 h. Potency, µM (highest dose often 46.2 µM), most hits filed as inhibitors. 15% of 420,000 active; further: nearly all actives have a fitted effect of over 55% in size
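Luminescent ATP content (CellTiter-Glo) served as the growth readout. Knockout chicken DT40 cells expressing human TDP1 were exposed to compounds without camptothecin for a minimum 48 hr at 37 °C.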
DT40 TDP1 CPT: qHTS for Inhibitors of human tyrosyl-DNA phosphodiesterase 1 (TDP1): qHTS in cells in presence of CPT; chicken DT40 Tdp1-/-;hTDP1 cells + 20 nM CPT, ATP luminescence, 48 h; Potency, µM (doses to about 46.2 µM), actives largely listed as inhibitors; 12% of 420,000 active; AID 686979, 2013; further: nearly all actives have a fitted effect of over 55% in size
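Cell growth measured by CellTiter-Glo luminescence after a minimum 48 h, 37 C compound exposure with 20 nM CPT in Tdp1-knockout DT40 cells stably expressing hTDP1, seeded 400/well; qHTS titration format.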
HT1080 IDH1KD tx: qHTS for induction of synthetic lethality in tumor cells producing 2HG: qHTS for the HT-1080-IDH1KD cell line. HT-1080 IDH1 knockdown viability, ATP luminescence, 48 h. Potency, µM (series often up to 46.1 µM), most hits filed as cytotoxic. 2% of 360,000 active
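CellTiter-Glo luminescence after 48 h compound exposure at 37 degrees C of IDH1-knockdown HT-1080 cells in 5% FBS RPMI. %Activity scaled between DMSO wells and cell-free media wells, with curves fitted and assigned curve classes.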
HT1080-NT tox: qHTS for induction of synthetic lethality in tumor cells producing 2HG: qHTS for the HT-1080-NT fibrosarcoma cell line; HT-1080-NT fibrosarcoma viability, CellTiter-Glo ATP luminescence, 48 h; Potency, µM (series often up to 46.1 µM), most hits filed as cytotoxic; 1.6% of 360,000 active; AID 686970, 2013;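 further: NT is the 2HG producing partner of a matched IDH1 knockdown line; nearly all actives have a fitted effect of over 55% in size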
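Viability by CellTiter-Glo luminescence after 48 h compound exposure at 37C of HT-1080-NT cells (750/well, RPMI, 5% FBS). % activity scaled between DMSO wells and medium-only wells, then curve-fitted and categorized by curve class.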
IL1B secr inh: qHTS for Inhibitors of Inflammasome Signaling: IL-1-beta AlphaLISA Primary Screen | AID 743279, 2014 | activity change, % at 57.5 µM | THP-1 LPS/ATP IL-1B secretion, AlphaLISA, 16 h; active compounds read low | 4.7% of 360,000 active; in the data active means activity change below about -50%; inconclusive means mostly about -30% to -49%
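Secreted IL-1B measured by AlphaLISA bead assay after 16 h compound exposure of THP-1 cells; compounds (final up to 57.5 uM) added 1 h before LPS (250 ng/mL) and ATP (1.25 mM) stimulation; lower signal means less secretion.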
Hits are given with their value; 0 = inactive; ? = inconclusive; - = not tested or not shown; ! = not confirmed by another sample; [ ] = remark or other dose. Unless noted, the call rests on the fitted dose curve; in most records, active means well fitted curve in the direction sought with a large enough effect; inconclusive means small, poorly fitted or top-dose-only effect, or another doubt; inactive means no such curve, though single readings can be large; an effect the other way counts as inactive or inconclusive.

SMILES	TDP1 cell noCPT	DT40 TDP1 CPT	HT1080 IDH1KD tx	HT1080-NT tox	IL1B secr inh
Cc1ccc(N(C(=O)c2csnn2)C(C(=O)NC2CCCC2)c2ccccn2)cc1 (centres undefined)	0	0	0	0	0
CCOc1ccc(S(=O)(=O)Nc2ccc(F)cc2)c(C)c1C	20.6µM	25.9µM	10µM	0[9.24 µM]	0
O=C(NC1CCCCC1)C(c1ccccc1)N1CCc2ccccc21 (centres undefined)	21µM	26µM	0	0	0
Cc1ccc(OCC(=O)Nc2nnc(S(=O)(=O)N3CCC(C)CC3)s2)cc1	0	0	0	0	0
COc1ccc(-c2nc3cnccn3c2Nc2ccc(C)cc2)cc1	15µM	15µM	0	0	0
Cc1noc(C)c1S(=O)(=O)N1CCC(C(=O)Nc2ccccn2)CC1	0	0	0	0	0
CNc1nc(N2CCCN(C)CC2)nc2cc(OC)c(OC)cc12	11µM	14µM	0	0	-
Cc1onc(-c2c(F)cccc2Cl)c1C(=O)N1CCN(c2ncc(Br)cn2)CC1	?	0	0	0	0
Cc1cc(=O)n2c(C(=O)Nc3ccc(C)c(C)c3)c(C(=O)Nc3ccccc3)sc2n1	16µM	?	0	0	0
CCOC(=O)C1=C(C)OC(=Cc2ccccc2)C1=O	0.0092µM	0	0	0	0
CC1=C(C(=O)N2CCCCCC2)CC(CC(=O)NCCCN(C)C)C(=O)N1Cc1ccc(C(C)(C)C)cc1 (centres undefined)	?	8.3µM	?	?	-
COCCOC(=O)c1c(NC(=O)CN2c3ccccc3CC2C)sc(C(N)=O)c1C (centres undefined)	?	?	0	0	0
O=C(NCCCN1CCN(c2ccc(F)cc2)CC1)c1sc2ncccc2c1-n1cccc1	?	16µM	-	-	-
CCN(C(=O)c1cc2cc3ccc(C)cc3nc2o1)c1ccc(OC)cc1	?	0	0	?	-51.6
O=C(C[N+]1(CCO)CCOCC1)c1cccs1	0	0	-	-	-
CCOC(=O)Nc1ccc2nc(Sc3ccc(Cl)cc3)sc2c1	5.8µM	5.8µM	?	?	0
O=C(c1ccco1)N1CCN(c2nc(C(F)(F)F)nc3c2nnn3Cc2ccccc2)CC1	?	18.4µM	?	?	?
CC(C)OC(=O)c1c(-c2ccccc2)c(-c2ccccc2)nn(C)c1=O	21µM	?	-	-	-
C[C@H](NC(=O)c1nc[nH]c1C(=O)N[C@@H](Cc1ccccc1)C(=O)OCc1ccccc1)C(=O)OCc1ccccc1	23µM	?	0	0	0
O=C(Cn1cnc2onc(-c3ccc(F)cc3)c2c1=O)Nc1cccc(C(F)(F)F)c1	21µM	23µM	-	-	-
O=C1OC[C@H]2CCCN2C(=O)[C@@H](CC(=O)N(CCO)Cc2ccccc2)C/C=C\CC[C@@H]1Cc1ccc(F)cc1	20.6µM	18.4µM	0	0	0
CCC(C)N(C)C1CCN(C(=S)Nc2cccc(SC)c2)CC1 (centres undefined)	0	0	0	0	0
Cn1cc(-c2nc3cnc(N4CCNCC4)nc3n(C3CC3)c2=O)c2ccccc21	5.8µM	13µM	-	-	-
COc1ccc(Nc2ncnc3ccccc23)cc1	?	?	0	0	0
COc1ccc(NC(=O)CCCn2nc(C)c3c(C)n(-c4ccccc4)nc3c2=O)cc1OC	0	0	0	0	?
SMILES	TDP1 cell noCPT	DT40 TDP1 CPT	HT1080 IDH1KD tx	HT1080-NT tox	IL1B secr inh
Cc1nn2c(=O)cc(COC(=O)c3cccc(NC(=O)c4ccc(F)cc4)c3)nc2s1	10µM	12µM	-	-	-
Clc1ccc(SCCOCCN2CCOCC2)cc1	?	0	0	0	0
O=C(Cn1ncc2c(=O)oc3ccccc3c21)NC1CC1	0	0	0	0	0
Cc1ccc2c(c1)C(=O)[C@@]1(O)CCN(c3ccccc3)C1=N2	?	8.4µM	-	-	-
Cc1nnnn1/C(=C\c1ccccc1)C(=O)OCC(=O)NC(C)(C)C	10.3µM	16.4µM	?	0	0
CC(C)Cc1nc2oc3c(NCC4CCCO4)ncnc3c2c2c1CCC2 (centres undefined)	18µM	13µM	0	0	0
Cc1ccc(NC(=O)c2sc(Cl)nc2-c2ccccc2)cc1C	18µM	?	0	0	0
C/C(=N\NC(=O)C(N)=O)c1cccc([N+](=O)[O-])c1	0	0	0	0	0
COc1ccc(-c2csc3nc(C)n(-n4cccc4)c(=O)c23)cc1OC	23µM	16µM	0	0	0
CCNC(=O)N1CCN(CCCC(c2ccc(F)cc2)c2ccc(F)cc2)CC1	18µM	21µM	?	16µM	0
COC(=O)c1ccc(COC(=O)c2ccc(CS(=O)(=O)c3ccc(C)cc3)cc2)cc1	0	0	?	0	0
CC(=O)N(c1ccc(Cl)cc1)c1cn(C(C)=O)c2ccccc12	0	0	0	0	0
O=C1OC(Nc2ccc3c(c2)OCO3)c2ccccc21 (centres undefined)	13µM	22µM	18µM	?	-124
CCCc1[nH]nc2c1C(c1ccccc1OC)C(C#N)=C(N)O2 (centres undefined)	?	?	0	0	-53
Cc1ccc(N2CCN(c3nc4ccccc4c4nnc(C)n34)CC2)c(C)c1	0	0	-	-	-
CCN1C(=O)[C@H]2[C@@H](c3ccc(-c4ccc(C(C)=O)cc4)cc3)N[C@@](C)(C(=O)OC)[C@H]2C1=O	0	?	0	0	0
Cc1ccc(NC(=S)NC(=O)/C=C/c2ccco2)c(O)c1	?	0	0	0	0
CCCN(CC1CC1)c1nc(N)c(C#N)c(CC#N)c1C#N	18.4µM	?	0	0	0
O=C(CCS(=O)(=O)c1cccc2nsnc12)Nc1ccc(F)cc1	?	0	-	-	-
COc1ccc(-c2cc(C(=O)N3CCC3)c3ccccc3n2)cc1OC	0	0	0	0	0
CCc1ncc(CN2CCC(C(=O)Nc3ccc(-n4nc(C)cc4C)cc3)CC2)cn1	0	0	0	0	0
Cc1ccc(SCc2cc(=O)[nH]c(Nc3nc(C)c4ccc(C)cc4n3)n2)cc1	?	?	0	0	0
Cc1nc2c3cc(F)ccc3n(CCN3CCCCC3)c2s1	7.3µM	6.5µM	?	21µM	?
Cc1ccc2c(c1)N(CC(=O)NCCCN1CC(C)CC(C)C1)C(=O)c1cccnc1O2 (centres undefined)	0	0	0	0	0
CCn1c(C(=O)NCc2cc(Br)ccc2OC)cc2oc3ccccc3c21	?	23.1µM	-	-	-
CCN1CCN(CCOc2ccccc2-c2ccccc2)CC1	0	?	0	0	0
